Unmarked numbers belong to inactive results. Results filed as inconclusive are left out. Where a call stands in place of a potency, no number is given. The source made the active and inactive calls. Unless noted, calls come from the whole dose curve; as a rule, active = well fitted curve in the direction sought with a large enough effect in the repeat runs; inconclusive = weak or mixed curves; inactive = no such curve, though single readings can be large; an effect the other way counts as inactive or inconclusive.
Legend:
[1] = qHTS assay to identify small molecule antagonists of the estrogen receptor alpha (ER-alpha) signaling pathway using the BG1 cell line in the presence of 0.1 nM 17-beta-estradiol - cell viability counter screen (AID 1259241); note: nearly all actives have a fitted effect of over 40% in size; note: potency is the fitted concentration of half-maximal effect
Procedure, shortened: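 Following 5 days in phenol red-free medium with charcoal-stripped serum, VM7Luc4E2 cells received test compounds alongside 0.1 nM 17beta-estradiol (final) at 37C for 22 hr. Live cells were then quantified via protease-substrate fluorescence.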

[2] = qHTS assay to identify small molecule antagonists of the androgen receptor (AR) signaling pathway using the MDA cell line in the presence of 0.5 nM R1881 - cell viability counter screen (AID 1259242); note: nearly all actives have a fitted effect of over 45% in size; note: potency is the fitted concentration of half-maximal effect
Procedure, shortened: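 Human breast carcinoma MDA-kb2 cells, cultured without CO2, receive compounds alongside 0.5 nM (final) R1881 agonist. After 16 hr at 37C, viability is taken as live-cell protease signal.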

[3] = molecular target: Androgen receptor (Homo sapiens) (UniProt P10275); assay: qHTS assay to identify small molecule antagonists of the androgen receptor (AR) signaling pathway using the MDA cell line in the presence of 0.5 nM R1881 (AID 1259243); note: nearly all actives have a fitted effect of over 50% in size; note: potency is the fitted concentration of half-maximal effect
Androgen receptor (Homo sapiens), sequence (P10275 whole entry, looked up): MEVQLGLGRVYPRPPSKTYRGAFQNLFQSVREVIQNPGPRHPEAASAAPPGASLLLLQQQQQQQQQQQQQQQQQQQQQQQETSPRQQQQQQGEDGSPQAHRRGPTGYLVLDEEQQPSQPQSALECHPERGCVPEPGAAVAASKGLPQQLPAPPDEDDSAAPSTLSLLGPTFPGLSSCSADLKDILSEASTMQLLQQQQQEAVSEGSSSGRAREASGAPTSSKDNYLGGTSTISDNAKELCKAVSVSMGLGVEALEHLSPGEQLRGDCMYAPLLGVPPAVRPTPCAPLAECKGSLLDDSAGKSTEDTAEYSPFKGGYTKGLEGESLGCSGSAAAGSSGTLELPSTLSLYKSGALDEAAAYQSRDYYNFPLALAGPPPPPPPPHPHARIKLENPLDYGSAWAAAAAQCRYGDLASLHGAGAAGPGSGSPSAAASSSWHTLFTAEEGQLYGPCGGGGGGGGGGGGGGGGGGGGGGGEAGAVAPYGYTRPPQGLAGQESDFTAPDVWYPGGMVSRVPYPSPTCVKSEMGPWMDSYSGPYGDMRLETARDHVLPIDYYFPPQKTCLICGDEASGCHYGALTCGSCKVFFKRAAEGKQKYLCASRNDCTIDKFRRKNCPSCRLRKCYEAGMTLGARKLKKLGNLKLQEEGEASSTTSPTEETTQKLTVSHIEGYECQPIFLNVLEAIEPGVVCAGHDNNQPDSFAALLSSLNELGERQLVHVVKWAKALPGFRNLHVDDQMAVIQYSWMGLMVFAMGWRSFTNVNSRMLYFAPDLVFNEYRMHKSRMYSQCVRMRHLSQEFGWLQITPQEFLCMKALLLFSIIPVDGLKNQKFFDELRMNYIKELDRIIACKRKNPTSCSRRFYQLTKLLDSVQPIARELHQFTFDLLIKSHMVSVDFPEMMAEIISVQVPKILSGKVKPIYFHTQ
Procedure, shortened: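 Cells: MDA-kb2 (MMTV-luc). Stimulus: 0.5 nM R1881. Time: 16 hr, 37C, no CO2. Detection: ONE-Glo luminescence after 30 min at RT.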

[4] = molecular target: Estrogen receptor (Homo sapiens) (UniProt P03372); assay: qHTS assay to identify small molecule antagonists of the estrogen receptor alpha (ER-alpha) signaling pathway using the BG1 cell line in the presence of 0.1 nM 17-beta-estradiol (AID 1259244); note: nearly all actives have a fitted effect of over 50% in size; note: potency is the fitted concentration of half-maximal effect
Estrogen receptor (Homo sapiens), sequence (P03372 whole entry, looked up): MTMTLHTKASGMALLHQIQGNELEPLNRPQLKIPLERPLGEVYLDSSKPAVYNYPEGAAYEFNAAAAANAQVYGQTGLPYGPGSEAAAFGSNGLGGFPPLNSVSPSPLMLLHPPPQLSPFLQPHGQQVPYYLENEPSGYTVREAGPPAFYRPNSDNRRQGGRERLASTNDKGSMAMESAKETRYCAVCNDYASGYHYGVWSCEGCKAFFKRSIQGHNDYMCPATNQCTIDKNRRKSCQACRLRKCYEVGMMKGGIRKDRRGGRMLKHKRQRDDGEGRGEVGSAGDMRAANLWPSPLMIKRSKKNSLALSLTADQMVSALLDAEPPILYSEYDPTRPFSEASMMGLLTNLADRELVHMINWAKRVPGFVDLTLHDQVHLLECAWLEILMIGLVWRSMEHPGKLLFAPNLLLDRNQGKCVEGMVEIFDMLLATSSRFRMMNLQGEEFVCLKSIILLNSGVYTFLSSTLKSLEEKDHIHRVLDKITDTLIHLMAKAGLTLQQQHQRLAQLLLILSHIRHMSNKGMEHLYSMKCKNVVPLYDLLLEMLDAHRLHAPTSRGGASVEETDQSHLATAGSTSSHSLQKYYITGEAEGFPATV
Procedure, shortened: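 Seeding of stripped-serum-adapted VM7Luc4E2 cells, 24 h attachment, compound transfer, then 0.1 nM final 17beta-estradiol; after 22 h incubation, ONE-Glo reagent and luminescence reading.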

[5] = qHTS assay to identify small molecule HDAC inhibitors - cell viability counter screen (AID 1259365); note: nearly all actives have a fitted effect of over 50% in size; note: potency is the fitted concentration of half-maximal effect
Procedure, shortened: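 HCT-116 wild-type, overnight attachment; 2hr drug exposure, 37C; CellTiter-Glo luminescent ATP readout after 30min RT.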

[6] = qHTS assay to identify small molecule agonists of the sonic hedgehog signaling (Shh) pathway - cell viability counter screen (AID 1259366); note: potency is the fitted concentration of half-maximal effect; nearly all actives have a fitted effect of over 50% in size
Procedure, shortened: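 Compounds in DMSO were pin-transferred onto 3T3 Gli1-Luc cells that had settled 4hr; plates then stood 24hr at 37C and 5% CO2. One hour before the end, CellTiter-Fluor was added and fluorescence recorded.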

[7] = qHTS assay to identify small molecule antagonists of the sonic hedgehog signaling (Shh) pathway - cell viability counter screen (AID 1259367); note: nearly all actives have a fitted effect of over 55% in size; note: potency is the fitted concentration of half-maximal effect
Procedure, shortened: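 CellTiter-Fluor signal in conditioned medium-stimulated 3T3 Gli1-Luc cells, 23 hr compound exposure, 37C.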

[8] = qHTS assay to identify small molecule agonists of the sonic hedgehog signaling (Shh) pathway (AID 1259368; calls by dose curve;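 note: NIH/3T3-derived 3T3Gli1-Luc cells carrying a stable Gli1-driven firefly luciferase reporter; series mostly up to about 92 µM; nearly all actives have a fitted effect of over 15% in size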)
Procedure, shortened: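 Stable NIH/3T3 Gli1-Luc reporter clone; 24 hr cpd exposure after a 4 hr settling period; luminescence endpoint.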

[9] = qHTS assay to identify small molecule antagonists of the sonic hedgehog signaling (Shh) pathway (AID 1259369; calls by dose curve; note: nearly all actives have a fitted effect of over 45% in size; note: potency is the fitted concentration of half-maximal effect)
Procedure, shortened: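 Gli1 transcriptional reporter (firefly Luc) in NIH/3T3 background, conditioned-medium activated. 24hr exposure, luminescence endpoint.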

[10] = qHTS assay to identify small molecule agonists of the androgen receptor (AR) signaling pathway in the presence of an antagonist - cell viability counter screen (AID 1259379); note: nearly all actives have a fitted effect of over 25% in size; note: potency is the fitted concentration of half-maximal effect
Procedure, shortened: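 Counter screen for cell viability run in parallel with the AR agonist-mode luciferase assay. MDA-kb2 cells were co-treated with nilutamide (3.0uM final) and compounds, then incubated 16 hr at 37C, and CellTiter-Fluor fluorescence was measured.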

[11] = qHTS assay to identify small molecule agonists of the estrogen receptor beta (ER-beta) signaling pathway - cell viability counter screen (AID 1259380); note: nearly all actives have a fitted effect of over 30% in size; note: potency is the fitted concentration of half-maximal effect
Procedure, shortened: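 In this qHTS counter screen, HEK293T cells carrying an ER-beta/UAS beta-lactamase reporter, grown in 2% charcoal-stripped FBS, received compound for 16 hr; ATP-based CellTiter-Glo luminescence was then read after 30 min at room temperature.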

[12] = molecular target: Androgen receptor (Homo sapiens) (UniProt P10275); assay: qHTS assay to identify small molecule agonists of the androgen receptor (AR) signaling pathway in the presence of an antagonist (AID 1259381; calls by dose curve; note: nearly all actives have a fitted effect of over 15% in size)
Procedure, shortened: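 AR antagonist background: nilutamide 3.0uM final. Cell line: MDA-kb2, MMTV-driven luciferase, responsive to both AR and GR. Exposure 16hr, 37C, no CO2; ONE-Glo luminescence.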

[13] = qHTS assay to identify small molecule antagonists of the estrogen receptor beta (ER-beta) signaling pathway - cell viability counter screen (AID 1259382); note: nearly all actives have a fitted effect of over 55% in size; note: potency is the fitted concentration of half-maximal effect
Procedure, shortened: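 HEK293T ER-beta-UAS-bla, 2% charcoal-stripped FBS; compounds + 1nM E2 16 hr 37C; CellTiter-Glo luminescence, 30 min RT.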

[14] = molecular target: Estrogen receptor (Homo sapiens) (UniProt P03372); assay: qHTS assay to identify small molecule agonists of the estrogen receptor alpha (ER-alpha) signaling pathway in the presence of an antagonist (AID 1259383; calls by dose curve; note: top concentration of the series differs between compounds; nearly all actives have a fitted effect of over 15% in size)
Procedure, shortened: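 ER-alpha agonism measured under antagonist challenge: 10.0nM ICI-182,780 (final) plus compound, 15 concentrations, 22hr, VM7Luc4E2 ERE-luciferase cells. Read by luminescence.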

[15] = qHTS assay to identify small molecule HDAC inhibitors (AID 1259364);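 note: wild-type HCT-116 cells with endogenous class I/II HDAC activity; top concentration of the series differs between compounds; nearly all actives have a fitted effect of over 45% in size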
Procedure, shortened: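 After a 2 hr compound incubation (37C, 5% CO2), HCT-116 cells seeded at 1,500/well the day before received HDAC-Glo reagent; signal read as luminescence after 30 min at room temperature.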

[16] = qHTS assay to identify small molecule agonists or antagonists of the thyroid stimulating hormone receptor (TSHR) signaling pathway - wild type cell line counter screen (AID 1259384; calls by dose curve)
Procedure, shortened: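 Counter screen in untransfected Hek293: compounds (15-point titration, triplicate) plus phosphodiesterase inhibitor Ro20-1724 added after 18 h plating; 30 min RT. Intracellular cAMP via competitive d2/cryptate immunoassay, 1 h incubation.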

[17] = molecular target: Estrogen receptor beta (Homo sapiens) (UniProt Q92731); assay: qHTS assay to identify small molecule agonists of the estrogen receptor beta (ER-beta) signaling pathway (AID 1259377; active = well fitted activation curve with a large enough effect in the signal ratio in the repeat runs, not every such curve was filed as active; the % refers to the signal ratio)
Estrogen receptor beta (Homo sapiens), sequence (Q92731 whole entry, looked up): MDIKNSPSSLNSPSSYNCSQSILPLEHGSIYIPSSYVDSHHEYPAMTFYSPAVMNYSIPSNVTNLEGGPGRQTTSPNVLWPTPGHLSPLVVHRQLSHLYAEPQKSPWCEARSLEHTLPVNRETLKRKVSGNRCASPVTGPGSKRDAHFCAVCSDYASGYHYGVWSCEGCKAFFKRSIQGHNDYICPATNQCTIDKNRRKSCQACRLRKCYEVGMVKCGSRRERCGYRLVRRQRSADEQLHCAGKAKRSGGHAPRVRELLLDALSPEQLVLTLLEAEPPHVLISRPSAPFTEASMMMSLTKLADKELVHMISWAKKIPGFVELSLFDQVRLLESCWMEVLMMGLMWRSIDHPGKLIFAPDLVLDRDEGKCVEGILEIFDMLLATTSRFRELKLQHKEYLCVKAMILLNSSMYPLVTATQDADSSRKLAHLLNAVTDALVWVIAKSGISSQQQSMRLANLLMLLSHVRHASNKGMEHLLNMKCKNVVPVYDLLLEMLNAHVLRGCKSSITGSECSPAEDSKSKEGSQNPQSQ
Procedure, shortened: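 qHTS in ER-beta-UAS-bla HEK293T cells: 6 hr settling, then 16 hr compound at 37C, then LiveBLAzer substrate 2 h at RT before fluorescence reading.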

[18] = molecular target: Estrogen receptor beta (Homo sapiens) (UniProt Q92731); assay: qHTS assay to identify small molecule antagonists of the estrogen receptor beta (ER-beta) signaling pathway (AID 1259378; active = well fitted inhibition curve with a large enough effect in the signal ratio in the repeat runs, not every such curve was filed as active; the % refers to the signal ratio; note: potency is the fitted concentration of half-maximal effect)
Procedure, shortened: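 Antagonist mode: compounds added to beta-lactamase reporter HEK293T ER-beta-UAS cells stimulated with E2 (1nM final), 16 hr at 37C. LiveBLAzer B/G FRET substrate, 2 hours room temperature, fluorescence read-out.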

[19] = molecular target: Thyrotropin receptor (Homo sapiens) (UniProt P16473); assay: qHTS assay to identify small molecule antagonists of the thyroid stimulating hormone receptor (TSHR) signaling pathway (AID 1259385; calls by dose curve; note: nearly all actives have a fitted effect of over 20% in size; note: potency is the fitted concentration of half-maximal effect)
Thyrotropin receptor (Homo sapiens), sequence (P16473 whole entry, looked up): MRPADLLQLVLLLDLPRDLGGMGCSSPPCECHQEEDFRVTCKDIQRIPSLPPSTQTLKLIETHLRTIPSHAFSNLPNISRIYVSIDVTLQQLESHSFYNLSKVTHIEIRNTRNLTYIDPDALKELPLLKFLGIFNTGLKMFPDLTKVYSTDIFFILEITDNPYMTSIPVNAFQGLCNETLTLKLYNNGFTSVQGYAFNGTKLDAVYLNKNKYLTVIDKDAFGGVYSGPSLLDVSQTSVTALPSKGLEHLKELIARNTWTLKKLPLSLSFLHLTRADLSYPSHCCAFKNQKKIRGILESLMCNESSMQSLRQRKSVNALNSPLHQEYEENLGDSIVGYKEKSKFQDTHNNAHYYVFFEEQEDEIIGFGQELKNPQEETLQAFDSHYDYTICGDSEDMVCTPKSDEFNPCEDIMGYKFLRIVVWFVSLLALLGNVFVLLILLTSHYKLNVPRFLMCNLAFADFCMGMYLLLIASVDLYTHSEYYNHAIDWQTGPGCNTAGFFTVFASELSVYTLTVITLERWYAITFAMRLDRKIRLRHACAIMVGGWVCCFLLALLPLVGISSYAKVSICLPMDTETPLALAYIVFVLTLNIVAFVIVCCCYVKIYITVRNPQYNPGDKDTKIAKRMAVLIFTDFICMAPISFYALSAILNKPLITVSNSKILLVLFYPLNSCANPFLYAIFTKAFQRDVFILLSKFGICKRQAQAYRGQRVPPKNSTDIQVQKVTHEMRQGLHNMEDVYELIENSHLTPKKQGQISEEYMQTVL
Procedure, shortened: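 Antagonist mode: compound-treated TSHR-expressing HEK293 cells were stimulated with 1.5 ng/mL TSH (final) in presence of Ro20-1724 for 30 min at RT. HTRF cAMP detection after 1 h; each compound tested at 15 concentrations, triplicate.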

[20] = qHTS assay to identify small molecule phospholipidosis (PLD) inducers (AID 1259344; active = well fitted curve in the direction sought with a large enough effect; an effect the other way counts as inactive or inconclusive)
Procedure, shortened: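 Accumulated phospholipid, stained red by LipidTOX during 24 h compound treatment of HepG2 cells at 37 C, is quantified from images as pit number and intensity, normalised per cell using Hoechst-stained nuclei.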

Row | SMILES | Potency [1] | Potency [2] | Potency [3] | Potency [4] | Potency [5] | Potency [6] | Potency [7] | Potency [8] | Potency [9] | Potency [10] | Potency [11] | Potency [12] | Potency [13] | Potency [14] | Potency [15] | outcome [16] | Potency [17] | Potency [18] | Potency [19] | Potency [20]
1 | N=C1C=CC(=C(c2ccc(N)cc2)c2ccc(N)cc2)C=C1 | 30.6 µM (active) | 9.69 µM (active) | 3.06 µM (active) | 7.7 µM (active) | 24.3 µM (active) | 21.7 µM (active) | 19.3 µM (active) | inactive | 12.2 µM (active) | 12.2 µM (active) | 7.7 µM (active) | inactive | inactive | inactive | – | – | – | – | – | –
2 | Nc1ccc(N)c2ccccc12 | 19.3 µM (active) | 61.1 µM (active) | 19.3 µM (active) | 12.2 µM (active) | – | 61.1 µM (active) | 61.1 µM (active) | inactive | 12.2 µM (active) | 61.1 µM (active) | 24.3 µM (active) | inactive | 27.3 µM (active) | inactive | inactive | inactive | – | – | – | –
3 | Cc1cc(CCN2CCN(c3nsc4ccccc34)CC2)cc2c1NC(=O)CC2(C)C | 34.4 µM (active) | 27.3 µM (active) | 8.63 µM (active) | 13.7 µM (active) | inactive | 21.7 µM (active) | 19.3 µM (active) | inactive | 1.37 µM (active) | 30.6 µM (active) | 21.7 µM (active) | inactive | 19.3 µM (active) | – | – | inactive | – | – | – | –
4 | CN(C)C(=O)C1(N2CCCCC2)CCN(CC[C@@]2(c3ccc(Cl)c(Cl)c3)CN(C(=O)c3ccccc3)CCO2)CC1 | 64.1 µM (active) | 50.9 µM (active) | 28.6 µM (active) | 57.1 µM (active) | inactive | 16.1 µM (active) | 50.9 µM (active) | inactive | 18.1 µM (active) | 57.1 µM (active) | 36 µM (active) | inactive | – | inactive | inactive | inactive | inactive | 16.1 µM (active) | 64.1 µM (active) | –
5 | CCCCC(CC)CN=C(N)NC(N)=NCCCCCCN=C(N)NC(N)=NCC(CC)CCCC (configuration not stated) | 29.8 µM (active) | 18.8 µM (active) | 11.9 µM (active) | 21.1 µM (active) | 29.8 µM (active) | 23.7 µM (active) | 21.1 µM (active) | inactive | 3.76 µM (active) | 18.8 µM (active) | 23.7 µM (active) | inactive | – | inactive | inactive | – | – | – | – | inactive
6 | Oc1cc2ccccc2c2ccccc12 | 21.7 µM (active) | 19.3 µM (active) | 10.9 µM (active) | 15.4 µM (active) | 24.3 µM (active) | 4.33 µM (active) | 6.86 µM (active) | inactive | 4.86 µM (active) | 13.7 µM (active) | 5.45 µM (active) | inactive | 7.7 µM (active) | inactive | – | – | – | – | – | –
7 | CCCCCCCCCCCCCC[P+](CCCC)(CCCC)CCCC (tested in a mixture with another compound) | inactive | 19.4 µM (active) | 1.94 µM (active) | 1.73 µM (active) | – | 27.5 µM (active) | 61.5 µM (active) | inactive | 0.138 µM (active) | 7.74 µM (active) | 19.4 µM (active) | inactive | 27.5 µM (active) | inactive | inactive | inactive | – | – | 69 µM (active) | –
8 | Cc1cc(O)c(Cl)c(C)c1Cl | inactive | inactive | inactive | inactive | inactive | – | 24.3 µM (active) | inactive | inactive | inactive | – | inactive | inactive | inactive | inactive | inactive | inactive | inactive | inactive | –
9 | CC[C@@]1(O)C(=O)OCc2c1cc1n(c2=O)Cc2c-1nc1ccccc1c2/C=N/OC(C)(C)C | inactive | inactive | 0.133 µM (active) | 0.188 µM (active) | inactive | – | inactive | inactive | 0.0668 µM (active) | – | – | inactive | inactive | inactive | inactive | inactive | – | – | 11.9 µM (active) | –
10 | [Cl][Bi]([Cl])([c]1ccccc1)([c]1ccccc1)[c]1ccccc1 | 12.1 µM (active) | 27.1 µM (active) | 13.6 µM (active) | 4.83 µM (active) | inactive | 0.108 µM (active) | 0.136 µM (active) | inactive | 0.0242 µM (active) | 60.8 µM (active) | 24.2 µM (active) | inactive | 8.58 µM (active) | inactive | inactive | – | – | – | inactive | –
11 | C[C@@H](NCCCc1cccc(C(F)(F)F)c1)c1cccc2ccccc12 | inactive | 23.7 µM (active) | 18.8 µM (active) | – | inactive | – | – | inactive | 18.8 µM (active) | 29.8 µM (active) | 21.1 µM (active) | inactive | 18.8 µM (active) | inactive | inactive | inactive | inactive | 10.6 µM (active) | – | inactive
12 | O=c1[nH]cnc2nc[nH]c12 | inactive | inactive | – | inactive | inactive | – | inactive | inactive | inactive | inactive | inactive | – | – | inactive | inactive | inactive | – | – | inactive | inactive
13 | Oc1ccc2c(c1)-c1ccccc1C2 | inactive | inactive | 7.7 µM (active) | – | inactive | – | inactive | inactive | 13.7 µM (active) | inactive | inactive | inactive | inactive | – | inactive | inactive | – | – | inactive | –

From PubChem BioAssay (Tox21)
